From the supplement of paper PMC12282887
± gives the standard deviation of the averaged measurements.

What was measured:
Assay in all cases: promoter activity interaction Z-score (Lux/OD deviation from empty-vector control); higher = stronger promoter induction by the compound
[1] = test system: E. coli BW25113 acrABp lux reporter
Method in brief: (§1)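 At 37°C, E. coli BW25113 reporter cultures in 40 µl LB Lennox in 384-well plates were read for OD600 and luminescence every 30 min for 12 h. Windows were 0–8 h for wild type and 1–9 h for deletion strains, and wells under 10% of the median growth value were removed. The score is the Z-transformed residual of growth-normalised luminescence against a control fit.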

[2] = test system: E. coli BW25113 micFp lux reporter
Method in brief: as §1

[3] = test system: E. coli BW25113 ompFp lux reporter
Method in brief: as §1

[4] = test system: E. coli BW25113 robp lux reporter
Method in brief: as §1

[5] = test system: E. coli BW25113 soxSp lux reporter
Method in brief: as §1

[6] = test system: E. coli BW25113 tolCp lux reporter
Method in brief: as §1

[7] = 6.9 µg/ml, genetic background: wild type
[8] = 6.9 µg/ml, genetic background: ΔmarA
[9] = 6.9 µg/ml, genetic background: Δrob
[10] = 6.9 µg/ml, genetic background: ΔsoxS
[11] = 13.8 µg/ml, genetic background: wild type
[12] = 13.8 µg/ml, genetic background: ΔmarA
[13] = 13.8 µg/ml, genetic background: Δrob
[14] = 13.8 µg/ml, genetic background: ΔsoxS
[15] = 27.5 µg/ml, genetic background: wild type
[16] = 27.5 µg/ml, genetic background: ΔmarA
[17] = 27.5 µg/ml, genetic background: Δrob
[18] = 27.5 µg/ml, genetic background: ΔsoxS
[19] = 55 µg/ml, genetic background: wild type
[20] = 55 µg/ml, genetic background: ΔmarA
[21] = 55 µg/ml, genetic background: Δrob
[22] = 55 µg/ml, genetic background: ΔsoxS

In the case of `CCCC(=O)O` [Butyrate], the “promoter activity interaction Z-score” value [1, 7] is reported as -0.186 ± 0.091, the “promoter activity interaction Z-score” value [1, 8] is reported as -0.105 ± 0.089 and the “promoter activity interaction Z-score” value [1, 9] is reported as -0.0421 ± 0.058. For the same compound, the “promoter activity interaction Z-score” value [1, 10] was 0.455 ± 0.31, the “promoter activity interaction Z-score” value [1, 11] was 0.0203 ± 0.11 and the “promoter activity interaction Z-score” value [1, 12] was 0.0848 ± 0.57. For the same compound, the “promoter activity interaction Z-score” value [1, 13] was 0.344 ± 0.08, the “promoter activity interaction Z-score” value [1, 14] was -0.00445 ± 0.01 and the “promoter activity interaction Z-score” value [1, 15] was -0.32 ± 0.15. For the same compound, the “promoter activity interaction Z-score” value [1, 16] was 0.724 ± 0.18, the “promoter activity interaction Z-score” value [1, 17] was -0.04 ± 0.27 and the “promoter activity interaction Z-score” value [1, 18] was 0.471 ± 0.41. The “promoter activity interaction Z-score” value [1, 19] was 0.0224 ± 0.013, the “promoter activity interaction Z-score” value [1, 20] was 0.369 ± 0.73 and the “promoter activity interaction Z-score” value [1, 21] was 0.3 ± 0.086. The “promoter activity interaction Z-score” value [1, 22] was 0.561 ± 1.1, the “promoter activity interaction Z-score” value [2, 7] was -0.053 ± 0.54 and the “promoter activity interaction Z-score” value [2, 8] was -0.02 ± 0.084. For the same compound, the “promoter activity interaction Z-score” value [2, 9] was 0.0084 ± 0.082, the “promoter activity interaction Z-score” value [2, 10] was -0.0289 ± 0.27 and the “promoter activity interaction Z-score” value [2, 11] was 0.0525 ± 0.25. The “promoter activity interaction Z-score” value [2, 12] was 0.104 ± 0.01, the “promoter activity interaction Z-score” value [2, 13] was -0.131 ± 0.024 and the “promoter activity interaction Z-score” value [2, 14] was 0.104 ± 0.51. The “promoter activity interaction Z-score” value [2, 15] was -0.317 ± 0.084, the “promoter activity interaction Z-score” value [2, 16] was 0.0463 ± 0.13 and the “promoter activity interaction Z-score” value [2, 17] was -0.0949 ± 0.063. For the same compound, the “promoter activity interaction Z-score” value [2, 18] was 0.336 ± 0.088, the “promoter activity interaction Z-score” value [2, 19] was -0.235 ± 0.24 and the “promoter activity interaction Z-score” value [2, 20] was -0.118 ± 0.0028. For the same compound, the “promoter activity interaction Z-score” value [2, 21] was -0.0628 ± 0.18, the “promoter activity interaction Z-score” value [2, 22] was -0.082 ± 0.078 and the “promoter activity interaction Z-score” value [3, 7] was -0.311 ± 0.047. The “promoter activity interaction Z-score” value [3, 8] was -0.076 ± 0.29, the “promoter activity interaction Z-score” value [3, 9] was 0.0244 ± 0.24 and the “promoter activity interaction Z-score” value [3, 10] was -0.0786 ± 0.12. For the same compound, the “promoter activity interaction Z-score” value [3, 11] was -0.231 ± 0.022, the “promoter activity interaction Z-score” value [3, 12] was 0.259 ± 0.068 and the “promoter activity interaction Z-score” value [3, 13] was 0.303 ± 0.041. For the same compound, the “promoter activity interaction Z-score” value [3, 14] was 0.34 ± 0.31, the “promoter activity interaction Z-score” value [3, 15] was -0.53 ± 0.22 and the “promoter activity interaction Z-score” value [3, 16] was -0.0799 ± 0.19. The “promoter activity interaction Z-score” value [3, 17] was 0.0179 ± 0.31, the “promoter activity interaction Z-score” value [3, 18] was 0.623 ± 0.35 and the “promoter activity interaction Z-score” value [3, 19] was 0.0627 ± 0.12. The “promoter activity interaction Z-score” value [3, 20] was 0.515 ± 0.0087, the “promoter activity interaction Z-score” value [3, 21] was 0.664 ± 0.45 and the “promoter activity interaction Z-score” value [3, 22] was 0.842 ± 0.3. For the same compound, the “promoter activity interaction Z-score” value [4, 7] was 0.406 ± 0.012, the “promoter activity interaction Z-score” value [4, 8] was -0.648 ± 0.21 and the “promoter activity interaction Z-score” value [4, 9] was 0.484 ± 0.27. The “promoter activity interaction Z-score” value [4, 10] was 0.116 ± 0.23, the “promoter activity interaction Z-score” value [4, 11] was 0.00618 ± 0.49 and the “promoter activity interaction Z-score” value [4, 12] was 0.268 ± 0.098. For the same compound, the “promoter activity interaction Z-score” value [4, 13] was 0.377 ± 0.92, the “promoter activity interaction Z-score” value [4, 14] was 0.84 ± 0.41 and the “promoter activity interaction Z-score” value [4, 15] was -0.708 ± 0.16. For the same compound, the “promoter activity interaction Z-score” value [4, 16] was -0.0714 ± 0.84, the “promoter activity interaction Z-score” value [4, 17] was -0.162 ± 0.23 and the “promoter activity interaction Z-score” value [4, 18] was 0.234 ± 0.13. The “promoter activity interaction Z-score” value [4, 19] was 0.0368 ± 0.57, the “promoter activity interaction Z-score” value [4, 20] was -0.0155 ± 0.33 and the “promoter activity interaction Z-score” value [4, 21] was 0.391 ± 0.82. For the same compound, the “promoter activity interaction Z-score” value [4, 22] was 0.993 ± 0.59, the “promoter activity interaction Z-score” value [5, 7] was 0.0135 ± 0.086 and the “promoter activity interaction Z-score” value [5, 8] was 0.215 ± 0.14. The “promoter activity interaction Z-score” value [5, 9] was 0.301 ± 0.047, the “promoter activity interaction Z-score” value [5, 10] was 0.31 ± 0.33 and the “promoter activity interaction Z-score” value [5, 11] was 0.0512 ± 0.26. For the same compound, the “promoter activity interaction Z-score” value [5, 12] was 0.372 ± 0.21, the “promoter activity interaction Z-score” value [5, 13] was 0.172 ± 0.11 and the “promoter activity interaction Z-score” value [5, 14] was 0.159 ± 0.19. The “promoter activity interaction Z-score” value [5, 15] was 0.00814 ± 0.044, the “promoter activity interaction Z-score” value [5, 16] was 0.223 ± 0.09 and the “promoter activity interaction Z-score” value [5, 17] was 0.122 ± 0.097. For the same compound, the “promoter activity interaction Z-score” value [5, 18] was 0.33 ± 0.46, the “promoter activity interaction Z-score” value [5, 19] was -0.104 ± 0.11 and the “promoter activity interaction Z-score” value [5, 20] was 0.322 ± 0.006. The “promoter activity interaction Z-score” value [5, 21] was 0.0248 ± 0.034, the “promoter activity interaction Z-score” value [5, 22] was 0.334 ± 0.73 and the “promoter activity interaction Z-score” value [6, 7] was -0.319 ± 1.1. The “promoter activity interaction Z-score” value [6, 8] was -0.0114 ± 0.66, the “promoter activity interaction Z-score” value [6, 9] was -0.444 ± 0.1 and the “promoter activity interaction Z-score” value [6, 10] was -0.376 ± 0.46. For the same compound, the “promoter activity interaction Z-score” value [6, 11] was -0.518 ± 0.94, the “promoter activity interaction Z-score” value [6, 12] was -0.427 ± 0.69 and the “promoter activity interaction Z-score” value [6, 13] was 0.207 ± 1. The “promoter activity interaction Z-score” value [6, 14] was 0.311 ± 0.35, the “promoter activity interaction Z-score” value [6, 15] was -1.01 ± 0.066 and the “promoter activity interaction Z-score” value [6, 16] was 0.539 ± 0.083. For the same compound, the “promoter activity interaction Z-score” value [6, 17] was 0.18 ± 0.021, the “promoter activity interaction Z-score” value [6, 18] was 0.0693 ± 0.34 and the “promoter activity interaction Z-score” value [6, 19] was 0.0415 ± 0.077. The “promoter activity interaction Z-score” value [6, 20] was 0.218 ± 0.98, the “promoter activity interaction Z-score” value [6, 21] was -0.252 ± 0.71 and the “promoter activity interaction Z-score” value [6, 22] was 0.709 ± 0.36.
